ChEMBL document CHEMBL4296182, “CO-ADD screening of NIH NCI Diversity Set V”
For part of these data: Entries with a potency or affinity are not part of this list.

Key:
[1] = test system: Staphylococcus aureus; test: Antibacterial activity against Staphylococcus aureus MRSA ATCC 43300 (CO-ADD:GP_020); MIC in CAMBH media using NBS plates, by Resazurin F(560/590); assay type: functional; conditions: Concentration 20 uM, ASSAY_TEST Inhibition of Bacterial Growth, detection method Resazurin, Fluorescence (ex560/em590), MEDIA CAMHB, plate type 384well, CORNING #3640, time 18 hr
[2] = test system: Acinetobacter baumannii; test: Antibacterial activity against Acinetobacter baumannii ATCC 19606 (CO-ADD:GN_034); MIC in CAMBH media using NBS plates, by Resazurin F(560/590); assay type: functional; conditions: Concentration 20 uM, ASSAY_TEST Inhibition of Bacterial Growth, detection method Resazurin, Fluorescence (ex560/em590), MEDIA CAMHB, plate type 384well, CORNING #3640, time 18 hr
[3] = test system: Escherichia coli; test: Antibacterial activity against Escherichia coli ATCC 25922 (CO-ADD:GN_001); MIC in CAMBH media using NBS plates, by Resazurin F(560/590); assay type: functional; conditions: Concentration 20 uM, ASSAY_TEST Inhibition of Bacterial Growth, detection method Resazurin, Fluorescence (ex560/em590), MEDIA CAMHB, plate type 384well, CORNING #3640, time 18 hr
[4] = test system: Klebsiella pneumoniae; conditions: Concentration 20 uM; ASSAY_TEST Inhibition of Bacterial Growth; detection method Absorption (OD600); MEDIA CAMHB; plate type 384well; NBS; CORNING #3640; time 18 hr
[5] = test system: Candida albicans; conditions: 20 µM
[6] = test system: Cryptococcus neoformans; conditions: Concentration 20 uM; ASSAY_TEST Inhibition of Fungal Growth; detection method Resazurin; Absorption (OD600-OD570); plate type 384well; NBS; CORNING #3640

| Compound | Inhibition [1] | Inhibition [2] | Inhibition [3] | Inhibition [4] | Inhibition [5] | Inhibition [6] |
| --- | --- | --- | --- | --- | --- | --- |
| C=C(C)c1nc(Oc2ccccc2)nc(Oc2ccccc2)n1 | 19.07% | 6.26% | 6.34% | 11.06% | 0.6% | -9.97% |
| COC1OC2COC(c3ccccc3)OC2C(=O)C1NC(=O)c1ccccc1 (stereo not given) | 8.72% | 4.09% | 10.65% | 10.3% | 2.12% | -18.55% |
| O=S(=O)(c1ccc2c(c1)CCCN2)N1CCC[C@H]2CCCC[C@@H]21 | 4.63% | -20.33% | 3.15% | 6.75% | 8.6% | -4.42% |
| Cc1ccc(S(=O)(=O)Oc2cc(N)c3c(n2)CCC3)cc1 | 2.13% | -12.3% | 7.8% | 9.4% | 1.38% | -7.75% |
| Sc1nccn1-c1c(Cl)cccc1Cl | 10.46% | 12.03% | 0.7% | 7.58% | 4.08% | -8.98% |
| NC(=O)c1ccccc1OCC(=O)Nc1ccc(Cl)c(Cl)c1 | 5.21% | -16.17% | 19.19% | 9.46% | 4.37% | -18.28% |
| O=C(Oc1cccnc1O)c1cccc(Cl)c1 | -7.64% | 10.47% | 6.47% | 11.85% | 13.4% | -17.52% |
| NNC(=O)c1nnsc1-c1csnn1 | -28.09% | 0.78% | -18.51% | 1.34% | 13.6% | 15.04% |
| COc1ccc2c(=O)cc(-c3cccnc3)oc2c1OC | 4.17% | 8.21% | 2.42% | 26.45% | 9.13% | -11.85% |
| NC(=N\c1ccc(N)cc1)/C(N)=N/c1ccc(N)cc1 | -1.65% | -17.09% | 7.03% | 7.69% | 0.22% | -12.28% |
| NC(=O)c1ccc(Oc2ccc(C(N)=O)cc2)cc1 | 7.05% | 9.37% | 0.31% | 15.83% | -0.45% | -7.62% |
| Cc1ccc([N+](=O)[O-])cc1NC(=O)Nc1cccc(F)c1 | 33.45% | -10.69% | 8.59% | 12.62% | 18.3% | -9.48% |
| Clc1ccc(-c2c(C3=NCCCN3)nnn2-c2ccc(Cl)cc2)cc1 | 10.56% | -3.66% | 11.37% | 18% | 1.4% | -5.35% |
| CCC(=Cc1ccc(CC)cn1)CC | 5.02% | -14.68% | 4.35% | 10.54% | 0.05% | -5.56% |
| CN(C)S(=O)(=O)N1C(=O)c2ccccc2C1=O | 5.4% | 12.12% | -0.21% | 11.91% | 5.89% | -1.33% |
| CC(=O)NCC1(O)CCCC(C)C1 (stereo not given) | 7.69% | -13.88% | 5.11% | 9.82% | 1.28% | -5.78% |
| Cc1cc(S)nc(S)n1 | 19.64% | -5.84% | 8.34% | 8.54% | -0.64% | -0.35% |
| CC(C)NC(=O)Nc1cccc(Cl)c1 | 12.4% | 7.15% | 6.41% | 8.52% | -1.88% | -9.01% |
| CC1(CN2CCCC2)CCC(NC(=O)C(c2ccccc2)c2ccccc2)C(C)(C)O1 (stereo not given) | 23.4% | 6.65% | 12.21% | 18.43% | 0.1% | -5.78% |
| c1ccn(CCc2ccncc2)c1 | 10.09% | -4.91% | 7.14% | 10.92% | 2.03% | -5.95% |
| Cn1ncc2c(NCc3ccccc3)ncnc21 | 5.23% | -15.8% | 13.47% | 1.24% | -0.05% | -9.92% |
| O=C(CSc1nc2ccc([N+](=O)[O-])cc2s1)c1ccc2ccccc2c1 | -1.33% | 12.85% | 5.26% | 23.99% | 1.85% | 15.23% |
| COc1ccccc1NC(=O)Nc1cc(C(C)C)ccc1C | 13.43% | 2.93% | -1.81% | -0.93% | 0.16% | -4.04% |
| Clc1nc2nc3n(c2nc1Cl)CCC3 | 9.08% | 6.51% | 0.57% | 2.17% | 3.01% | -9.39% |
| CCc1nc(N)nc(N)c1-c1ccc(N(C)Cc2ccccc2)c([N+](=O)[O-])c1 | -14.23% | -5.52% | 6.75% | 5.93% | 0.08% | -8.19% |

| Compound | Inhibition [1] | Inhibition [2] | Inhibition [3] | Inhibition [4] | Inhibition [5] | Inhibition [6] |
| --- | --- | --- | --- | --- | --- | --- |
| Cc1ccc(NC(=O)N2CCN(C)CC2)cc1NC(=O)N1CCN(C)CC1 | 2.62% | 1.03% | -22.66% | 4.06% | 0.95% | 29.46% |
| COC(=O)C1(C)Cc2cc(OC(C)=O)c(OC(C)=O)cc2N1 (stereo not given) | 12.77% | 0.02% | 8.98% | 5.52% | -3.71% | -8.65% |
| Cc1nc2[nH]c(=O)n(O)c(=O)c2s1 | 4.12% | -18.15% | 5.04% | 12.49% | 3.41% | -6.64% |
| O=C(Nc1ccc(F)cc1)OCCOc1ccc(Br)cc1 | 6.52% | 0.97% | -0.96% | 0.6% | 2.88% | 3.63% |
| O=[N+]([O-])c1cccnc1Oc1cccnc1 | 16.25% | -14.38% | 11.2% | 9.34% | -2.59% | -10.27% |
| C(=N\N=c1/nnn(Cc2ccccc2)[nH]1)/c1ccccc1 | 11.96% | -3.55% | 3.73% | 9.14% | 6.47% | -8.48% |
| O=C(O)c1ccccc1-c1ccccc1C(=O)Nc1ccc2c(c1)nc(O)c1ccccc12 | 7.3% | -9.28% | 10.96% | 7.34% | 7.22% | -6.01% |
| CCc1nc(NC(C)(C)C)c2cnn(-c3ccccc3)c2n1 | 6.25% | 2.78% | 2.08% | 23.15% | 15.4% | -0.88% |
| CN1CCC(=C(c2ccc(Cl)cc2)c2ccccn2)CC1.O=C(O)/C=C\C(=O)O [CYCLIRAMINE MALEATE] | 6.43% | -10.18% | 9.66% | 13.03% | 1.65% | -5.61% |
| Cc1ccc(Cl)cc1NC(=O)N(C)CCO | -6.32% | 12.85% | -9.79% | 13.54% | 6.98% | -5.5% |
| Cc1ccc(Nc2nnc(-c3ccc4c(c3)OCO4)o2)c(C)c1 | 30.86% | -8.42% | 5.86% | 21.23% | 28.8% | -3.73% |
| O=C(Nc1ccc(Nc2ccccc2)cc1)Nc1ccccc1Cl | -2.92% | 1.03% | 8.7% | 12.39% | 2.75% | -5.44% |
| O=C(Nc1ccc2ccccc2c1)c1cccc(F)c1 | -15.53% | -12.84% | 8.09% | 2.58% | 9.01% | -2.23% |
| CCC(C)Nc1nc2c(c(=O)n(C)c(=O)n2C)n1C (stereo not given) | 12.63% | 12.04% | -1.91% | 12.65% | 3.5% | -7.05% |
| CCOC(=O)c1cnn2c(SC)ncnc12 | 10.61% | 5.37% | -2.6% | 12.61% | 5.51% | -8.81% |
| O=C(Nc1ccc(Cl)cc1)c1cc2c(cc1O)[nH]c1ccccc12 | -1.15% | -12.34% | 2.48% | 13.56% | 8.44% | -5.53% |
| C1CCC(NC2=NCCO2)CC1 | -4.28% | -18.87% | 9.63% | 6.74% | -0.27% | -10.7% |
| Oc1cc(-c2ccc(Cl)cc2)nc2ccccc12 | 0.37% | 13% | -1.34% | 16.07% | 18.1% | 5.32% |
| CCOC(=O)c1c(C)nc(C)c(C(=O)OCC)c1-c1cccnc1 | -3.54% | 13% | -4.27% | 5.06% | 0.35% | -2.16% |
| Cc1c(O)ccc2c(O)c(NC(=O)c3ccc4c(c3)CCC(C)(C)O4)c(=O)oc12 [CYCLONOVOBIOCIC ACID] | 10.86% | 10.56% | -1.41% | 4.57% | 4.26% | -3.84% |
| O=[N+]([O-])c1c(N2CCN(CCO)CC2)nc2ccccn12 | 9.01% | -8.14% | 6.29% | 3.38% | -0.65% | -4.29% |
| CC(C)(C)C(=O)Nc1ccc(NC(=O)C(C)(C)C)cc1 | -3.56% | 6.93% | 0.85% | 26.03% | 6.58% | 1.66% |
| O=C(O)c1cc2cc(OCc3ccccc3)ccc2[nH]1 | 6.76% | 10.19% | 8.06% | 12.38% | 9.61% | -8.34% |
| OCc1cc(O)c(CO)nn1 | -17.8% | -1.67% | -7.33% | 4.1% | -0.36% | 1.1% |
| c1ccc(-c2nc3ccccc3s2)nc1 | 11.77% | -14.54% | 6.85% | 18.93% | 0.91% | -15.52% |
